The values below come from PubChem BioAssay (NCI).

The panel holds about 83,000 compounds, 20% with a hit somewhere; the sample as a whole holds those more often.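 The test compound was applied at a single concentration to cells in 96-well plates for 48 hours, and percent growth was recorded.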 A number with no mark means an inactive call. Active and inactive are the calls of the source. The calls were made as follows: active = growth percent below 10; inactive = the rest.

Holding throughout (assay): NCI-60 one-dose screen, 48 h (100 = growth as untreated, 0 = no growth, -100 = all killed)
Holding throughout (conditions): 10 µM unless noted

Assay [1] relates to SR leukemia.
Assay [2] deals with RPMI-8226 leukemia.
The test system of assay [3] is OVCAR-8 ovarian.
Assay [4] deals with OVCAR-5 ovarian.
Assay [5] concerns OVCAR-4 ovarian.
The subject of assay [6] is SK-OV-3 ovarian.
In assay [7] the test system is IGROV1 ovarian.
Assay [8] has as its system OVCAR-3 ovarian.
The test system of assay [9] is HS 578T breast.
The test system of assay [10] is NCI/ADR-RES ovarian.

For `COc1cccc(-c2nn(-c3ccccc3)cc2-c2ccnc(NCCCNS(=O)(=O)c3ccc(Br)cc3)c2)c1`, the growth in [1] was 13.3%; in [2], 34.5%; in [3], 47.9%; in assay [4], 88.2%; in [5] it was 46.5%; in assay [6] it was 64.8%. Besides, the growth was 47.6% in [7], 58.8% in [8], 66.2% in assay [9] and 42% in [10].
Take `CCN1CCN(C(=O)[C@]23CCC(C)(C)C[C@H]2C2=CC[C@@H]4[C@@]5(C)CC/C(=N/O)C(C)(C)[C@@H]5CC[C@@]4(C)[C@]2(C)CC3)CC1`: the growth was 0.702% (active) in assay [1]; 16.6% in [2]; 56.9% in assay [3]; 78.1% in assay [4]; -20.5% (active) in assay [5]; 105% in assay [6]. The growth in assay [7] was 68%; in assay [8], 53.5%; in [9], 84.2%; in assay [10] it was 60.1%.
Regarding `CC[C@]12C=CCN3CC[C@@]4(c5cc([C@H]6CCC(=O)N6)c(OC)cc5N(C)[C@H]4[C@@](O)(C(=O)OC)[C@@H]1OC(C)=O)[C@@H]32`, the growth is 92% [2.5 µM] in assay [1]; 114% [2.5 µM] in assay [2]; 103% [2.5 µM] in assay [3]; 88.4% [2.5 µM] in [4]; 104% [2.5 µM] in assay [5]; 91.1% [2.5 µM] in assay [6]. The growth in assay [7] is 103% [2.5 µM]; in assay [8] it was 112% [2.5 µM]; in [9], 113% [2.5 µM]; in assay [10], 107% [2.5 µM].
In the case of `Cc1nnc2nc(N)[nH]n2c1=O`, the growth in assay [1] was 78.9%; in assay [2], 106%; in assay [3] it was 98.8%; in assay [4], 117%; in assay [5] it was 99.4%; in [6], 112%. Also, the growth in assay [7] was 103%; in [8] it was 104%; in [9] it was 112%; in assay [10] it was 99.7%.
As for `CCC(=O)c1c(C)[nH]c(C)c1C`, the growth in assay [1] was 70.7%; in assay [2], 113%; in [3], 85.1%; in assay [4] it was 48.8%; in [5], 123%; in assay [6], 93%. The growth in assay [7] was 76.1%; in assay [8], 115%; in assay [9], 138%; in [10], 85.3%.
Consider `C#CCn1c2c(c3ccccc31)C[C@]1(C)[C@H]3CC[C@@H]4[C@@H]5C(=CCC[C@H]5C(=C)C)CC[C@@]4(C)[C@]3(C)CC[C@H]1C2(C)C`, for which the growth in assay [1] is 82.7%; in assay [2] it was 106%; in assay [3] it was 105%; in assay [4], 101%; in [5], 100%; in assay [6], 108%. Also, the growth in assay [7] was 98.4%; in assay [8] it was 108%; in assay [9], 93.8%; in [10], 106%.
Consider `N#Cc1c(-c2ccc(O)cc2)c2c(N)nn(-c3ccccc3)c2[nH]c1=O`, for which the growth in [1] was 115%; in assay [2] it was 101%; in assay [3], 105%; in assay [4], 105%; in assay [5], 113%; in assay [6] it was 102%. For the same molecule, the growth was 93% in assay [7], 110% in assay [8], 104% in assay [9] and 102% in [10].
As for `COc1cccc(-c2nn(-c3ccccc3)cc2-c2ccnc(NCCCNS(=O)(=O)c3ccc(Cl)cc3)c2)c1`, the growth was 7.26% (active) in assay [1]; 26.6% in assay [2]; 37.3% in [3]; 75.3% in [4]; 42.8% in assay [5]; 60.5% in [6]. Moreover, the growth in assay [7] was 41.4%; in assay [8] it was 54%; in assay [9] it was 49.9%; in [10], 35.6%.
For the molecule `Cc1cc2nc3c4cc(N)ccc4n(CCN(C)C)c3nc2cc1C`, the growth in [1] is -0.184% (active); in assay [2], -7.46% (active); in assay [3], 13.7%; in [4] it was 18.5%; in assay [5], 14.6%; in [6], 18.4%. For the same molecule, the growth in assay [7] is 3.64% (active); in [8] it was 22.3%; in [9], 41.8%; in assay [10] it was 2.88% (active).
Take `COc1ccc(-c2cc(-c3c(C)oc4cc5occc5c(OC)c4c3=O)nc(N)c2C#N)cc1OC`: the growth in assay [1] was 5.99% (active); in assay [2], 55.2%; in assay [3], 61.2%; in assay [4] it was 92.9%; in assay [5], 74.6%; in assay [6] it was 75.7%. Besides, the growth is 51.8% in assay [7], 77.4% in assay [8], 53.5% in assay [9] and 61.9% in assay [10].
Turning to `O=C1c2cc3c(cc2-c2c1c1ccc(F)cc1c(=O)n2CCCN1CCOCC1)OCO3`, the growth in assay [1] is 4.41% (active); in assay [2], 46.1%; in assay [3] it was 47%; in [4], 78.9%; in assay [5], 78.5%; in assay [6], 20.1%. For the same molecule, the growth in assay [7] was 77.5%; in [8], 85.7%; in assay [9] it was 100%; in [10], 36.6%.
With `C=C(C)[C@@H]1CC[C@]2(C(=O)O)CC[C@]3(C)[C@H](CC[C@@H]4[C@@]5(C)C/C(=C/c6cccc(I)c6)C(=O)C(C)(C)[C@@H]5CC[C@]43C)[C@@H]12`, the growth in assay [1] is 24%; in [2], 9.91% (active); in assay [3], 20.5%; in assay [4], 81.3%; in assay [5], 3.26% (active); in [6], 24.2%. In addition, the growth was 47.6% in assay [7], 5.15% (active) in [8], 43.9% in assay [9] and 31.5% in [10].
`CC1(C)c2ccccc2C(=O)C1(Br)Cc1ccccc1` (stereo not given): the growth in assay [1] is 53.5%; in assay [2], 46.8%; in assay [3], 93%; in [4], 73.7%; in assay [5] it was 63.6%; in assay [6], 110%. Also, the growth in [7] is 92.5%; in [8], 65.4%; in assay [9], 84.1%; in [10], 72.8%.
As to `COc1ccc(-c2n[nH]nc2-c2cc3ccccc3s2)cc1O`, the growth in [1] is 18.6%; in assay [2] it was 21.1%; in assay [3] it was 27.7%; in [4], 38.2%; in assay [5], 52.4%; in assay [6], 15.5%. Also, the growth in assay [7] was 49%; in assay [8], 16.1%; in assay [9], 18.3%; in assay [10], 13.5%.
`CC1(C)C(=O)/C(=C\c2cccnc2)C[C@]2(C)[C@H]3CC[C@@H]4[C@@H](C(=O)/C=C/c5ccncc5)CC[C@@]4(C)[C@]3(C)CC[C@@H]12`: the growth in assay [1] was 5.46% (active); in assay [2] it was -7.22% (active); in assay [3] it was 19.5%; in assay [4], 18.1%; in [5], 18.9%; in assay [6] it was 64.2%. The growth in assay [7] is -28.1% (active); in assay [8], -48.6% (active); in [9], 31.7%; in assay [10], -0.549% (active).
As to `COc1ccc(/C(=C\c2ccc3c(c2)OCO3)C(=O)Nc2nc3ccccc3s2)cc1OC`, the growth in assay [1] was 69.8%; in [2], 78.2%; in assay [3], 86.8%; in assay [4], 93.7%; in assay [5] it was 92.2%; in assay [6], 102%. Moreover, the growth was 101% in assay [7], 97% in assay [8], 95% in [9] and 98.1% in [10].
Consider `Cc1ccc(/C=C(\C#N)c2cc3ccccc3n2C)cc1`, for which the growth was 25.2% in assay [1]; 14% in [2]; 38.9% in assay [3]; 38.7% in assay [4]; 61% in assay [5]; 67.8% in assay [6]. The growth in assay [7] was 30.5%; in assay [8], -12.6% (active); in assay [9] it was 34.1%; in assay [10], -2.11% (active).
Turning to `C=COCCCCCCCCCCCCCCCCCC`, the growth in assay [1] is 94.6%; in assay [2] it was 115%; in assay [3], 96.5%; in assay [4] it was 106%; in [5], 109%; in assay [6], 103%. Also, the growth was 118% in [7], 92.6% in assay [8], 89.3% in assay [9] and 98.9% in [10].
In the case of `C=C(C)[C@@H]1CC[C@]2(C)[C@H](CC=C3[C@@H]4CC(C)(C)CC[C@]4(C(=O)OC)CC[C@]32C)[C@@]1(C)CC/C(N)=N/O`, the growth in assay [1] is 0.151% (active); in [2], 34.9%; in assay [3], 38.4%; in [4] it was 90.4%; in assay [5], 36.4%; in assay [6] it was 68%. The growth in [7] was 80.2%; in assay [8] it was 67.2%; in [9] it was 72.4%; in assay [10], -24.5% (active).
As for `NC1=C(C/C(N)=N\O)C(c2ccccc2Cl)c2c(ccc3ccccc23)O1` (stereo not given), the growth in assay [1] is 54.7%; in [2], 81.9%; in [3] it was 90.7%; in assay [4], 100%; in assay [5], 110%; in assay [6], 92.2%. Further, the growth in assay [7] is 59.2%; in assay [8], 77.9%; in assay [9], 83.9%; in [10] it was 57.6%.
Turning to `CC(=O)O[C@H]1CC[C@]2(C)[C@H]3C(=O)C=C4[C@@H]5C[C@](C)(C(=O)N6CCCNCC6)CC[C@]5(C)CC[C@@]4(C)[C@]3(C)CC[C@H]2C1(C)C`, the growth in assay [1] was -17.3% (active); in assay [2], -32.3% (active); in assay [3], -24.6% (active); in assay [4], 8.24% (active); in assay [5], -5.14% (active); in [6], 70.6%. In addition, the growth is -80.5% (active) in [7], -86.4% (active) in [8], 96.2% in assay [9] and -41.6% (active) in [10].
`COc1ccc(-c2c(-c3nc4ccc(N5CCOCC5)cc4[nH]3)[nH]c(C)c2C(C)=O)cc1`: the growth in [1] was 47.8%; in assay [2], 3.61% (active); in assay [3], 50.5%; in assay [4] it was 48.2%; in [5] it was 45.1%; in [6], 27.7%. In addition, the growth in [7] was 23.8%; in assay [8], 46%; in [9] it was 22.3%; in assay [10], 38.7%.
Take `Cc1cc(C=O)c(C)c2c1[nH]c1ccccc12`: the growth in assay [1] was 85.5%; in [2], 93.9%; in [3], 93%; in [4], 62.4%; in assay [5] it was 87.8%; in [6] it was 106%. Also, the growth is 97.6% in [7], 108% in assay [8], 107% in assay [9] and 94.2% in assay [10].
For the molecule `CC(=O)N1N=C(c2ccc(C)cc2)CC1c1ccc(Oc2ccc(Br)cc2)cc1` (stereo not given), the growth is 93.9% in assay [1]; 74.8% in assay [2]; 85.2% in [3]; 88.9% in assay [4]; 74.6% in [5]; 62.1% in assay [6]. Also, the growth was 66.7% in assay [7], 88.3% in assay [8], 87.4% in assay [9] and 73.1% in assay [10].
`[B-][N+](CC)(CC)c1ccccc1`: the growth in [1] is 74.7%; in [2], 108%; in assay [3], 112%; in [4] it was 86.9%; in assay [5] it was 103%; in assay [6], 109%. For the same molecule, the growth was 112% in [7], 112% in assay [8], 120% in assay [9] and 110% in [10].
